From PubChem
Rows were chosen to be rich in hits. Some 5.7% of all compounds tested hit in one or more screens of this group.
KB-3-1 tox: KB-3-1 parental cell cytotoxicity; KB-3-1 viability, CellTiter-Glo ATP luminescence, 72 h; Potency, µM (titrated, usually from 46.1 µM), most hits filed as cytotoxic; hit rate 1.4% among 400,000; also: nearly all actives have a fitted effect of over 60% in size
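Cytotoxicity in the drug-sensitive parental line KB-3-1 was scored as loss of CellTiter-Glo luminescence following 72 h incubation with compound. Values come from curve fitting of normalized concentration-response data.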
HT1080-NT tox: kills 2HG-producing HT-1080-NT fibrosarcoma cells; HT-1080-NT fibrosarcoma viability, CellTiter-Glo ATP luminescence, 48 h; Potency, µM (highest dose often 46.1 µM), without a hit: at the top dose activity, negative = less viability, usual class: cytotoxic; hit rate 1.6% among 360,000; AID 686970;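 also: NT is the 2HG producing partner of a matched IDH1 knockdown line; 0% = DMSO-treated cells and -100% = media-only wells without cells; nearly all actives have a fitted effect of over 55% in size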
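HT-1080-NT fibrosarcoma cells (2HG-overproducing), 750 cells/well in RPMI with 5% FBS, dosed after 2 h and incubated 48 h at 37C. CellTiter-Glo luminescence normalized to DMSO and no-cell wells; concentration-response curves fitted and classed.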
KB-V1 cytotox: kills drug-selected multidrug resistant KB-V1 cells | KB-V1 MDR cells viability, CellTiter-Glo, 72 h | Potency, µM (doses to about 46.1 µM), usual class: cytotoxic | hit rate 3.4% among 400,000; also: nearly all actives have a fitted effect of over 60% in size
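Following 72 h at 37 degrees C with compound, KB-V1 cell viability was read by CellTiter-Glo luminescence, medium being phenol-red-free DMEM plus 10% FBS; concentration-response parameters came from normalized, curve-fitted qHTS data.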
HT1080 IDH1KD tx: HT-1080 IDH1 knockdown cell toxicity (counter line); HT-1080 IDH1 knockdown viability, ATP luminescence, 48 h; Potency, µM (doses to about 46.1 µM), for the others: at the highest dose activity, negative = toxicity, actives largely listed as cytotoxic; hit rate 2% among 360,000;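 also: 0% = DMSO wells and -100% = cell-free medium wells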
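% activity derives from luminescence (CellTiter-Glo), normalised to DMSO and no-cell wells. HT-1080-IDH1KD cells, 750/well, had 48 h compound exposure at 37 °C.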
* hit, by the source's call; i = inactive; ? = inconclusive; / = not tested or not shown; ! = repeats disagree; [ ] = dose if it differs, or a comment. Calls follow the shape of the dose curve; as a rule, active = well fitted curve in the direction sought with a large enough effect; inconclusive = small, poorly fitted or top-dose-only effect, or another doubt; inactive = no such curve, though single readings can be large; an effect the other way counts as inactive or inconclusive. Unless noted, % is scaled to controls: 0 for no effect and ±100 for the full control effect; potency is read from the fitted curve at half-maximal effect.

SMILES	KB-3-1 tox	HT1080-NT tox	KB-V1 cytotox	HT1080 IDH1KD tx
C=CCn1c(=NC(=O)c2ccc(S(=O)(=O)N3CCCc4ccccc43)cc2)sc2cc(S(N)(=O)=O)ccc21	i	-2%	i	-11%
Cc1cc(C(=O)NC2CCCc3c2cnn3-c2ccc(C(C)(C)C)cc2)nn1C (stereo unspecified)	?	13µM*	?	-16%
CCOc1ccc(NC(=O)Cn2c(=O)c(CNc3ccc(CC)cc3)cc3cc4c(cc32)OCO4)cc1	i	/	i	/
COc1ccccc1N1CCN(/N=C/c2cccc(Cl)c2)CC1	i	9%	i	4%
O=C(COC(=O)c1cc(S(=O)(=O)Nc2ccccc2Cl)ccc1O)Nc1ccc(F)c(F)c1F	i	6%	i	4%
COc1cccc(/C=N/N2CCN(c3ccccc3OC)CC2)c1	i	15%	12µM*	-9%
CCc1ccc(Oc2c(C(F)(F)F)oc3c(CN4CCN(C)CC4)c(O)ccc3c2=O)cc1	i	/	i	/
Cc1nc(SCC(=O)Nc2ccc3c(c2)OCCO3)c2oc3ccccc3c2n1	i	6%	16µM*	-14%
COc1ccc(C)cc1NC(=O)CSc1nnc(COc2ccc(C)cc2)n1Cc1ccco1	i	?	9.2µM*	-28%
COc1ccc(/C=C/c2ccccn2)cc1	23µM*	/	i	/
Cc1ccsc1CCN1C(=O)N(c2ccccc2)C(=O)C1CC(=O)Nc1ccc(Cl)cc1 (stereo unspecified)	i	/	i	/
CSc1cc(-c2ccc(Cl)cc2)c(C(=O)NN)s1	?	?	8.2µM*	?
CCc1cccc(C)c1Nc1c(-c2cccs2)nc2nc(C)cc(C)n12	i	/	i	/
Cc1ccc(S(=O)(=O)Cc2ccc(C(=O)N3CCN(c4cccc(C)c4C)CC3)o2)cc1	i	?	2.9µM*!	3.7µM*
C#CCN(C[C@@H]1[C@@H](OC(=O)NCC2CCCCC2)[C@@H](OC(=O)NCC2CCCCC2)Cn2c(=O)ccc(=O)n21)S(=O)(=O)c1ccc(C)cc1	i	5.2µM*	i	2.6µM*
CCCCOC(=O)Nc1nc(C)c(C(=O)OCC)s1	i	4%	12µM*	7%
Cc1cccc(N2CCN(CCCNC(=O)C3CCCN(c4ncnc5c4nc4n5CCCCC4)C3)CC2C)c1 (stereo unspecified)	?	21µM*	?	16µM*
CC(C)CNC(=O)c1ccc(NC(=O)c2ccccc2[N+](=O)[O-])cc1	i	-5%	i	-3%
COC(=O)/C=C/c1cc(F)ccc1S(=O)(=O)Nc1ccccc1	i	/	?	/
Cc1cc(C)cc(-n2cccc2/C=C2/C(=N)N3C(=NC2=O)SN=C3S(C)(=O)=O)c1	?	18µM*	i	-17%
COc1cc2c(cc1OC)C(c1ccc(-c3ccccc3Cl)o1)=NCC2	i	?	i	13µM*
COc1ccc(NS(=O)(=O)c2ccc(N3CCCC3=O)cc2)cn1	?	15µM*	?	18µM*
Cc1ccc(NC(=S)N(CCCN2CCCC2)Cc2cccn2Cc2ccc(Cl)cc2)cc1C	?	1%	i	-16%
O=C(c1cnn2c1NC(=C1CC1)C=C2C(F)F)N1CCc2ccccc21	?	/	i	/
Cc1c(CNC2CCCCCC2)c(C(=O)O)c(C)n1Cc1cccc(Cl)c1	?	/	i	/
SMILES	KB-3-1 tox	HT1080-NT tox	KB-V1 cytotox	HT1080 IDH1KD tx
CCCn1c(O)c(N=NC(=O)CNC(=O)c2cccnc2)c2ccccc21	i	-5%	?	-5%
COc1ccc(N2CCN(C(=O)NCc3ccc(C)cc3)CC2)cc1	0.52µM*	-26%	5.8µM*	?
CCOc1ccccc1NC(=O)C(NS(=O)(=O)c1ccc2c(c1)CCC(=O)N2)c1ccccc1 (stereo unspecified)	i	/	i	/
c1coc(CN(Cc2ccco2)c2ncnc3c2oc2ccccc23)c1	?	?	16µM*	?
CC(C(=O)Nc1ccc(F)c(Cl)c1)N1Cc2ccccc2C1=O (stereo unspecified)	i	/	i	/
C=C1C=C(C(F)F)n2ncc(C(=O)NCc3ccccc3OC)c2N1	i	/	i	/
CCOc1ccccc1CNCc1c(C(=O)O)c(C)n(Cc2ccc(Cl)cc2)c1C	i	/	i	/
CCOC(=O)c1c(-c2ccc(OC)cc2)oc2ccc(OCc3ccc(Br)cc3)cc12	i	/	i	/
CCc1ccc(CNC(=O)c2ccc3c(c2)nc2n3CCCCC2)cc1	i	/	i	/
COc1cccc(/C=N/NC(=O)Cn2nc(C)c([N+](=O)[O-])c2C)c1O	?	?	?	18µM*
COc1ccc(C)cc1NC(=O)c1ccc2nc(Cc3ccccc3)oc2c1	i	/	i	/
Nc1nc(N)c2c(OCC3CCN(Cc4ccccc4F)CC3)cccc2n1	i	/	?	/
N#CCCn1cc(CNCc2cccnc2)c(-c2ccccc2)n1	i	/	i	/
CCn1ncc(C2=NOC(C(=O)Nc3cccc(C(C)=O)c3)C2)c1C (stereo unspecified)	?	0%	18µM*	-23%
CCOC(=O)c1sc(NS(=O)(=O)c2ccccc2)nc1C	i	-12%	i	1%[9.24 µM]
CCOc1ccc(NC(=O)CN(C)C(=O)c2cn(-c3ccc(C)cc3)nc2-c2cccc(OC)c2)cc1OCC	i	-4%	5.8µM*	-2%
CC(=O)c1ccc(NC(=O)C2CCC(CNS(=O)(=O)c3ccc4c(c3)CCCC(=O)N4)CC2)cc1 (stereo unspecified)	i	/	i	/
O=C(C[N+]1(CCO)CCOCC1)c1cccs1	i	/	i	/
CCOc1ccccc1N(C)C(=O)c1sc2nc3n(c(=O)c2c1C)CCCC3	i	/	i	/
COc1cccc(-n2c(SCc3ccc(F)cc3)nc3c([nH]c4ccccc43)c2=O)c1	i	/	?	/
COc1ccc(Nc2nc3ccccc3c3nnc(C)n23)cc1Cl	i	/	i	/
O=C(N/N=C/c1cc(Cl)ccc1O)c1ccccc1Br	?	?	?	9.2µM*
Cc1cc(NC(=O)Nc2nnc(N3CCCCC3)s2)ccc1Br	i	/	?	/
O=C(Nc1c(C(=O)NCc2ccco2)cnn1-c1ccccc1)c1cccc(F)c1	i	-1%	9.2µM*	3%
Cn1cnc([N+](=O)[O-])c1Oc1cccc2ccccc12	21µM*	?	?	21µM*
SMILES	KB-3-1 tox	HT1080-NT tox	KB-V1 cytotox	HT1080 IDH1KD tx
Cc1nn2c(Nc3ccc(F)cc3)c3c(nc2c1-c1ccccc1)CCC3	i	8%	?	9%
Cc1cccc(NC(=S)NC(=O)c2cccs2)n1	i	1.3µM*	?	5.6µM*
CC(C)CNC(=O)c1cccc(NC(=O)Cc2ccc(Br)cc2)c1	?	2%	3.3µM*	-1%
CCN1CCN(C(=S)Nc2ccc(Cl)c(Cl)c2)CC1	i	2%	?	-1%
CCOc1ccc(CNS(=O)(=O)c2ccc(-c3coc(C)n3)cc2)cc1	i	/	i	/
CCn1cc(C(=O)N2CCN(c3ccccc3F)CC2)c(=O)c2cc(S(=O)(=O)N(C)C)ccc21	i	/	i	/
